Each structure is given as a SMILES string. Among all 330,000 compounds or so, about 4,400 (1.3%) were called active. The list comes from a sample in which actives are over-represented; it also holds similar structures and randomly drawn compounds. Unmarked numbers belong to inactive results.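 The calls were made as follows: active = growth inhibition of the mutant yeast at or above 50%; inactive = the rest.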

A short description of this assay: growth inhibition of tim23-1 ts yeast – luminescence, uHTS, primary screen (AID 463212).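 Also: temperature-sensitive mutant grown at 25 °C; plate controls were DMSO-treated mutant yeast for no effect and medium wells lacking yeast for full effect.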 Particulars: S. cerevisiae tim23-1 growth, BacTiter-Glo luminescence, 24 h; at 20 µM; stronger effect = higher value.
As a reminder, the inhibition is the drop in the measured response relative to a control, in per cent. On to `O=C(NC(Nc1nc2ccc([N+](=O)[O-])cc2s1)(C(F)(F)F)C(F)(F)F)c1ccccc1`, for which the inhibition is 80.5% (active).
Regarding `CCc1ccc(C(=O)NC(=S)Nc2ccccc2N2CCOCC2)cc1`, the inhibition was 53.9% (active).
As for `CC(=O)NC(=S)Nc1ccc(NC(=O)c2cccnc2)cc1`, the inhibition is 16.1%.
For `Cc1nn(Cc2ccc(F)cc2)c(C)c1NC(=O)c1cccnc1Cl`, the inhibition was 9.85%.
With `CCOC(=O)N1CCN(C(=O)c2cn(C)c3ccc(S(=O)(=O)N(CC)CC)cc3c2=O)CC1`, the inhibition was 2.29%.
For the compound `O=C(CN1CCN(c2ccc(F)cc2)CC1)Nc1ccccc1`, the inhibition is 7.47%.
Regarding `Cc1ccc2nc(Nc3ccccc3O)nc(-c3ccccc3)c2c1`, the inhibition was 24.4%.
Consider `COc1cc2ccccc2cc1C(=O)N1CCOCC1`, for which the inhibition was 22.5%.
Take `O=C(N/N=C/c1cccc2cccnc12)[C@H]1C[C@@H]1c1ccccc1`: the inhibition is 18.6%.
The figure for `CN1CN(C)c2ccc([N+](=O)[O-])c3cccc1c23` is 9.47%; for `COc1ccc(C)cc1NC(=O)CSc1nnc(CC(=O)Nc2ccccc2F)n1C` it is 3.22%.
As to `COc1ccccc1C1=CC(=O)C[C@H](c2ccc(F)cc2)C1`, the inhibition is 35.3%.
`CCOC(=O)C1=C(CSc2nccn2C)NC(=O)NC1c1ccc(OC)cc1` (stereo unspecified): the inhibition was 7.63%.
For `Cc1ccc(OC(=O)c2c(C)nn(-c3ccccc3)c2C)cc1`, the inhibition was 23%.
On to `COc1ccc(N2CCN(C(=O)/C(C#N)=C/c3ccccc3)CC2)cc1`, for which the inhibition was 40.6%.
Regarding `COc1ccc(CCNC(=O)CCCCCNC(=O)N2CCn3c2nc2ccccc23)cc1OC`, the inhibition was 15%.
The figure for `Cc1ccccc1NCC(=O)N/N=C\c1ccc([N+](=O)[O-])s1` is 62.7% (active); for `CCc1cccc(C)c1N1C(=O)CN(Cc2ccccc2)C1=S` it is 46.7%; for `COc1ccc(C(=O)O/N=C(\N)Cc2ccc(Cl)cc2Cl)cc1OC` it is 60.3% (active).
The figure for `S=C(NCCCc1ccccc1)Nc1ccc(Br)cc1` is 62.8% (active); for `CCOC(=O)N1CCN(CC(=O)n2c(C)c(C)c3ccccc32)CC1` it is 30.5%; for `CN(C)Cc1ccccc1C1(O)c2ccccc2CSc2ccccc21` (stereo unspecified) it is 34.6%.
The figure for `CN(C)c1ccc(N/C=C/C(=O)C(F)(F)F)cc1` is 6.08%; for `Cc1ccc(-n2cnc3ncnc(-c4ccccc4)c32)cc1` it is 15.5%.
Regarding `O=C(O)c1cc(S(=O)(=O)N2CCCCCC2)c(Cl)cc1Cl`, the inhibition was 8.13%.
As for `COc1ccccc1C(C)NC(=O)Cc1ccsc1` (stereo unspecified), the inhibition was -5.87%.
The figure for `O=C(c1ccccn1)c1ncc(C(F)(F)F)cc1Cl` is 3%; for `O=C(N/N=C/c1cccnc1)c1ccc(NC(=O)c2ccc(F)cc2)cc1` it is 4.04%; for `Cc1ccccc1C1=N/C(=C/c2cccnc2)C(=O)O1` it is 51.8% (active).
`O=C1CN(c2nc(-c3ccccc3)c3cc(Br)ccc3n2)c2ccccc2N1`: the inhibition was 4.72%.
`c1ccc2c(NCC3CCCO3)nc(-c3ccncc3)nc2c1` (stereo unspecified): the inhibition was 13.1%.
`COc1ccc([N+](=O)[O-])cc1-c1nc2ccccc2nc1-c1ccccc1`: the inhibition is 36.6%.
With `Cc1c(S(=O)(=O)NCc2ccccc2)c(=O)n(C)c(=O)n1C`, the inhibition is 4.82%.
For `CSc1ccc(S(=O)(=O)N2CCC(C(=O)NCc3ccncc3)CC2)cc1`, the inhibition was 0.185%.
Regarding `CC1(C)C2CCC1(C)C(OC(=O)CCn1ccnc1)C2` (stereo unspecified), the inhibition was 13.1%.
Regarding `O=c1nc2s/c(=C\c3ccco3)c(=O)n2nc1Cc1ccccc1`, the inhibition was 65.5% (active).
For the compound `CCCC(=O)N1CCN(c2nnc(-c3ccc(C)cc3)c3ccccc23)CC1`, the inhibition is 50.5% (active).
For the compound `CCCCOc1ccc(CON(C(C)=O)C(C)=O)cc1Cl`, the inhibition is 27%.
The same measure for `O=C(/C=C/Sc1ncn[nH]1)c1ccc(Cl)cc1`: 74.3% (active).
For `N/C(=N\OC(=O)CCC1CCCCC1)c1ccccn1`, the inhibition was 30.2%.
Turning to `CC(=O)n1c(C=Nc2ccccc2)c(O)c2ccccc21`, the inhibition is 10.8%.
On to `CC(=O)C1=C(C)NC(C)=C(C(C)=O)C1c1cn(-c2ccccc2)nc1-c1cccs1`, for which the inhibition is 29.1%.
Take `CC1CCN(C2=NC(=O)/C(=C/c3ccc(O)cc3)S2)CC1`: the inhibition is 31.9%.
In the case of `CC(=NCc1ccc2c(c1)OCO2)C1=C(O)c2ccccc2C1=O`, the inhibition was 51.6% (active).
Regarding `CC(C)(C)C(=O)/C(C#N)=C/c1ccc(O)cc1`, the inhibition was 24%.
As for `CC(C)CNC(=O)CC(c1ccccc1)c1c(O)ccc2ccccc12` (stereo unspecified), the inhibition was 11.2%.
Take `CCc1ccc2c(c1)C1(NN=C(c3ccccc3)S1)C(=O)N2` (stereo unspecified): the inhibition is 52.6% (active).
Consider `FC(F)(F)c1cccc(Nc2ncnc3ccccc23)c1`, for which the inhibition is 94% (active).
For `COc1ccc2nc3n(c(=O)c2c1)-c1cc(C)ccc1C(=O)NC3Cc1ccc(O)cc1` (stereo unspecified), the inhibition was -6.13%.
Consider `C=CCNC(=S)N1CCc2[nH]c3ccccc3c2C1`, for which the inhibition was -8.13%.
Take `O=C(CO/N=C/c1ccc(OC(F)F)cc1)NCc1ccc(F)cc1`: the inhibition is 8.87%.
As for `CCCc1c(C(=O)Nc2ccc(F)cc2)cnn1-c1ccccc1`, the inhibition is 55.9% (active).
In the case of `Cn1nc(C(F)(F)F)c(-c2ccc(F)cc2)c1NC(=O)CSCC(=O)O`, the inhibition is -1.38%.
As to `O=C(Nc1ccccc1)/C(=C\c1ccco1)NC(=O)c1ccco1`, the inhibition was 17%.
For `COc1ccc(/C=C2/C(=O)N(c3ccccc3)N=C2C)c(OC)c1`, the inhibition is 52.9% (active).
`CC1CCCN(CCCNC(=O)CN2C(=O)COc3ccc(S(=O)(=O)N4CCOCC4)cc32)C1` (stereo unspecified): the inhibition was -34.2%.
With `COc1ccc(/C=N/N(C)C2=NS(=O)(=O)c3ccccc32)cc1OC`, the inhibition is 1.27%.
In the case of `CCOc1ccc(C(C)NC(=O)CN2C(=O)NC3(CCCCC3)C2=O)cc1OCC` (stereo unspecified), the inhibition is 7.68%.
Turning to `O=C(Nc1cc(-c2ccccc2)nn1-c1ccccc1F)c1ccc([N+](=O)[O-])cc1`, the inhibition was 18.1%.
Turning to `CN1CCN(C(CNS(=O)(=O)c2cccs2)c2cccnc2)CC1` (stereo unspecified), the inhibition was 7.24%.
On to `O=C(Nc1ccccc1N1CCOCC1)c1ccncc1`, for which the inhibition was -8.11%.

The values are drawn from PubChem BioAssay AID463212 (Sanford-Burnham Center for Chemical Genomics, 2010).
